# Bioassay records (PubChem BioAssay)
# Sampled rows, rich in hits. Any-hit rate of the full collection: about 4%.
# Mtb UGM inh: Mtb UDP-galactopyranose mutase inhibition. P9WIQ1. purified UGM, fluorescence polarization probe displacement. inhibition, % at 10 µM. actives 0.06% (n = 320,000). AID 504406; in the data active = inhibition above about 10%, passing the limit was not always enough
# RecA intein inh: Mtb RecA intein splicing inhibition. inhibition, % (no concentration beside the values). cell-free RecA intein splicing, fluorescence. actives 0.75% (n = 290,000). P9WHJ3; in the data active = inhibition above about 30%;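 note: 0% = vehicle wells and 100% = reference inhibitor control wells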
# GDH-TPI counter: inhibits GDH-TPI coupling enzymes, artifact for Mtb FBA screen. GDH-TPI coupled enzyme counterscreen, NADH absorbance. inhibition, % at 4.8 µM. actives 1.2% (n = 360,000); in the data active = inhibition above about 30%;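 note: 0% = DMSO wells and 100% = wells lacking the enzyme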
# Rv3671c protease: Rv3671c (M. tuberculosis) protease inhibition. inhibition, % at 5.96 µM. P9WHR9. AID 2606. actives 0.048% (n = 320,000); in the data active = inhibition above about 38%;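 note: extracellular domain of Rv3671c used as enzyme; 0% = enzyme with DMSO and 100% = no enzyme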
# Mtb FBA inh: inhibitors of M. tuberculosis fructose-bisphosphate aldolase; P9WQA3; purified M. tuberculosis FBA, fluorescence read-out; inhibition, % at 1 µM; actives 2.3% (n = 360,000); AID 588726; in the data active = inhibition above about 27%;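 note: 0% = vehicle and 100% = reference inhibitor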
# Target sequence (P9WQA3 whole entry, looked up): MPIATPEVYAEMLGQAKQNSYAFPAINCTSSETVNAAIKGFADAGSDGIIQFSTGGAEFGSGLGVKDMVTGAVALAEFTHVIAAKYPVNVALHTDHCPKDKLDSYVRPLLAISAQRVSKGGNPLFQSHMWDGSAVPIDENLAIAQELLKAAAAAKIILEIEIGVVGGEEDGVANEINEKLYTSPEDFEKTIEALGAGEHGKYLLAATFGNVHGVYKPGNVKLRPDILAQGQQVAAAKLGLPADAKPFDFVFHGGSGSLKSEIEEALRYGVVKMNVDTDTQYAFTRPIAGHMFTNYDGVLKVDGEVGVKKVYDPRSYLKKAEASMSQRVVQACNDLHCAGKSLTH
# Mtb bLac sens: beta-lactam sensitization of Mtb H37Rv | M. tuberculosis H37Rv growth with meropenem, percent inhibition | inhibition, % at 25 µM | actives 0.27% (n = 330,000); call rule not given here;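 note: growth measured after seven days incubation then overnight dye step; 0% = bacteria only wells and 100% = bacteria with antibiotic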
# * hit, by the source's call; i = inactive; ? = inconclusive; / = no result shown; + = active, no number.
SMILES,Mtb UGM inh,RecA intein inh,GDH-TPI counter,Rv3671c protease,Mtb FBA inh,Mtb bLac sens
O=S(=O)(Nc1ccc(-n2cnnn2)cc1)c1ccccc1F,4,/,2,-2,-1,3
CCC(=O)N1CCCC1(C)C(=O)Nc1ccc2nc(C)ccc2c1 (stereo not drawn),/,/,0,/,6,/
COc1ccc(C2=NOC(Cn3nc(-c4ccccc4C)cc3C(=O)O)C2)cc1 (stereo not drawn),-2,/,9,0,8,18
CC(=O)c1ccc(OC(=O)Oc2ccc(C(C)=O)cc2)cc1,/,/,32*,/,1,/
COc1ccc(Nc2nc(N3CCOCC3)nc(N3CCOCC3)n2)c(OC)c1,2,0,-6,-12,0,-2
Cc1ccc(/C=N/NC(=O)CSc2nc3ccccc3[nH]2)o1,1,-6,5,1,-2,4
CC(C)CNC(=O)C(=O)NCCC1CCCCN1S(=O)(=O)c1cccs1 (stereo not drawn),-1,0,-2,3,3,1
Cc1cccc(NC(=O)C(C)Sc2nc3nc(C)cc(C)n3n2)c1 (stereo not drawn),0,/,7,2,0,-10
Cc1ccc(S(=O)(=O)/N=C(/Nc2ccc([N+](=O)[O-])cc2[N+](=O)[O-])c2ccccc2)cc1,1,/,19,0,-4,-1
Cn1nc(C(C)(C)C)cc1C(=O)NCc1ccc2c(c1)OCO2,5,-1,-4,-5,6,0
CCN1CCN(Cc2c(O)ccc3c(C)cc(=O)oc23)CC1,-5,-29,17,3,+,0
COc1ccc(CNC(=O)Nc2ccc3c(c2)c(=O)n(C)n3Cc2cccc(C(F)(F)F)c2)cc1,/,/,6,/,128*,/
Brc1ccc(-c2cn3cccnc3n2)cc1,2,/,17,-1,139*,2
O=C(Nc1nccs1)c1ccc(-c2ccc([N+](=O)[O-])cc2)o1,20*,6,5,1,0,-5
C/C(=N\N=C(/N)SC1CC(=O)N(c2ccccc2)C1=O)c1cccs1 (stereo not drawn),5,-1,41*,-6,1,11
CCOc1ccccc1/C=C(\C#N)C1=CCCC1,-3,1,1,0,-5,-2
O=C(Cc1c(Cl)cccc1Cl)NCCc1ccc(Cl)cc1,0,4,3,-1,0,5
Cc1sc(=NC(=O)c2ccco2)n(C)c1-c1ccccc1,0,2,39*,0,0,10
COCc1c(C(=O)N/N=C/c2ccc(C)o2)nnn1-c1nonc1N,1,-3,38*,-1,-3,-3
COc1ccc2ccc3cccc[n+]3c2c1,/,/,-2,/,134*,/
CC1CN(C(=O)/C=C/c2ccc3c(c2)OCO3)CC(C)O1 (stereo not drawn),3,5,35*,2,9,-10
Cc1ccc(S(=O)(=O)N2CCN(Cc3ccccc3)CC2)s1,-3,/,1,10,-1,0
CCOC(=O)c1ccc(Nc2ncnc3ccccc23)cc1,2,1,57*,-10,2,9
CCc1noc(C)c1C(=O)NC1CC(C)(C)Cc2c1cnn2-c1ccccc1 (stereo not drawn),-2,/,2,-4,5,?
CC1(C)CC(=O)C2=C(C1)Nc1ccccc1NC2c1ccc(F)cc1 (stereo not drawn),2,1,27,8,0,-1
SMILES,Mtb UGM inh,RecA intein inh,GDH-TPI counter,Rv3671c protease,Mtb FBA inh,Mtb bLac sens
Cc1ccc(C)c(S(=O)(=O)Nc2cc(SCC(=O)O)c(O)c3ccccc23)c1,1,/,4,-147,-1,9
O=C(O)c1ccc(N/N=C/c2ccc(OC(=O)c3ccccc3Cl)cc2)cc1,-1,4,41*,16,-1,1
CCc1noc(C)c1C(=O)NCCN1C(=O)S/C(=C\c2ccc(OC)cc2)C1=O,4,-2,31*,-3,-5,-3
Nc1nc(NCCOCCO)nc(NCc2ccccc2)c1[N+](=O)[O-],5,-2,27,/,2,3
CCn1cc(/C=C(\NC(=O)c2cc(OC)c(OC)c(OC)c2)C(=O)NCCN2CCOCC2)c2ccccc21,2,2,30,3,-4,-2
O=C(NNC(=O)c1ccncc1)Nc1ccc(N=Nc2ccccc2)cc1,/,/,37*,/,-2,/
Cc1ccc(S(=O)(=O)N2CCCCC2)cc1NC(=O)CNC(C)c1ccc(Cl)c(Cl)c1 (stereo not drawn),-3,/,1,-12,3,3
CC(C)CN(Cc1c(O)ccc2c3c(c(=O)oc12)CCC3)CC(C)C,0,-11,9,3,+,4
Nc1c(C(=O)NCc2ccco2)c2nc3ccccc3nc2n1CCc1ccc(F)cc1,-1,-56,4,-102,28*,94
O=c1ccc2cc3c(-c4ccccc4)coc3cc2o1,-2,-4,9,/,12,-1
O=C(NCCc1ccccc1)c1ccc(=O)oc1,0,-1,75*,-6,1,-2
CC1(C)Cc2c(cnn2-c2ccc(F)cc2)C(NC(=O)CCCN2CCCCC2=O)C1 (stereo not drawn),0,/,-1,-2,0,-9
COc1ccc(-c2cc(-c3ccccc3)nc(Cl)n2)cc1OC,-2,-2,33*,-17,12,92
CCN1CCN(c2cc(C)c3cc(NC(=O)c4cc(OC)cc(OC)c4)ccc3n2)CC1,0,0,34*,16,3,38
Nc1nc2nc(-c3cccs3)cc(C(F)(F)F)n2n1,-1,i,9,3,+,-3
N#C/C(=C/c1ccc(CNS(=O)(=O)c2ccccc2)o1)C(N)=O,0,3,37*,0,-1,5
COc1cccc(/C=C2/SC(=O)N(C)C2=O)c1OCc1ccc(C(=O)O)cc1,-1,/,13,7,-3,0
O=C(CSc1nc2[nH]c(=O)cc(O)c2s1)Nc1ccc(Br)cc1,0,/,32*,-1,6,-11
CCN1CCc2nc(NC(=O)c3ccccc3)sc2C1,-1,-19,33*,-10,-1,4
Cc1cc(N/N=C/c2ccccc2)nc(N)n1,-4,-4,42*,-6,1,-4
COc1cc(/C=N/NC(=O)c2cn(-c3cccc(C)n3)cn2)ccc1O,2,-2,34*,2,-1,-6
O=C(NCCN1CCOCC1)/C(=C/c1ccco1)NC(=O)c1ccccc1,0,-5,13,-11,-2,-1
CN(/N=C/C=C/c1ccccc1)c1cc(=O)n(C)c(=O)[nH]1,2,12,73*,-7,-5,?
CCCCN(CCCC)Cc1cc(=O)oc2cc(C)c(Cl)cc12,/,/,/,/,3,/
c1ccc2oc(-c3ccc4c(c3)CNCc3cnnn3-4)cc2c1,/,/,/,/,+,/
COCCCn1c(=NC(=O)c2ccccc2)c(C#N)cc2c(=O)n3cccc(C)c3nc21,9,-420,-6,-3,174*,9
NS(=O)(=O)c1ccc(-c2ccc(/C=N/Nc3ccc(C(=O)O)cc3)o2)cc1,-1,-71,34*,-9,-2,28
